SMILES strings stand for the structures. Among all 330,000 compounds or so, about 880 (0.27%) were called active. Not shown: some 1% with an inconclusive outcome. The rule behind the calls is not given here. Only a sample is shown.

In general, inhibition refers to the relative decrease from the control value, in per cent.

This experiment can be described thus: beta-lactam sensitization of Mtb H37Rv, H37Rv (AID 434955).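 Note: growth measured after seven days incubation then overnight dye step; 0% = bacteria only wells and 100% = bacteria with antibiotic.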 Particulars: M. tuberculosis H37Rv growth with meropenem, percent inhibition, at 25 µM.
[1] abbreviates: measured here: primary screen without meropenem.

Consider `C/C(Cc1ccccc1)=N\NC(=O)CNC(=O)c1ccccc1Cl`, for which the inhibition was -6.3% (inactive) (stronger effect = higher value) and 2.92% under setting [1].

As for `CCc1cccc(C)c1NC(=O)COC(=O)Cc1ccsc1`, the inhibition (stronger effect = higher value) was -1.39% (inactive) and the inhibition under setting [1] worked out at 2.58%.

On to `O=S(=O)(c1ccc(F)cc1)N1CCN=C1SCc1cccc(F)c1`, for which the inhibition was 9.8% (inactive) (stronger effect = higher value) and 11.2% under setting [1].

As for `NC(=O)C1CCN(C(=O)/C(=C/c2ccco2)NC(=O)c2ccccc2)CC1`, the inhibition runs as follows: (stronger effect = higher value) -2.14% (inactive); under setting [1], -8.97%.

Regarding `CCCCNCc1ccc(SC)cc1`, the inhibition runs as follows: (stronger effect = higher value) -3.24% (inactive); under setting [1], -0.62%.

With `O=C1CC(=O)Nc2cc(S(=O)(=O)N3CCN(c4cccc(C(F)(F)F)c4)CC3)ccc2N1`, the inhibition by setting is: (stronger effect = higher value) -1.42% (inactive); under setting [1], 4.41%.

As for `Cc1ccc(N2C(=O)CC(NCc3ccc4c(c3)OCO4)C2=O)cc1Cl` (configuration not stated), the inhibition runs as follows: (stronger effect = higher value) -7.15% (inactive); under setting [1], 0.64%.

For `COc1cc(NC(=S)N2CCCC(C)C2)cc(OC)c1OC` (configuration not stated), the inhibition is, setting by setting: (stronger effect = higher value) 0.37% (inactive); under setting [1], 3.47%.

With `CCOc1ccc(NC(=O)C(C)N2C(=O)c3ccccc3C2=O)cc1` (configuration not stated), the inhibition (stronger effect = higher value) was -0.05% (inactive) and the inhibition under setting [1] was 0.73%.

On to `CC(C)NS(=O)(=O)c1ccc(CCC(=O)N2CCOCC2)cc1`, for which the inhibition was -4.86% (inactive) (stronger effect = higher value) and -6.67% under setting [1].

For the compound `CC(=O)OCCC(C)C`, the inhibition (stronger effect = higher value) is -5.13% (inactive) and the inhibition under setting [1] is -1%.

As to `CCOC(=O)c1cn[nH]c1NC(=S)Nc1ccccc1`, the inhibition is -8.22% (inactive) (stronger effect = higher value) and -3.62% under setting [1].

Consider `CCCCNC(=O)Cn1nc(C)c(S(=O)(=O)N2CCOCC2)c1C`, for which the inhibition is -4.34% (inactive) (stronger effect = higher value) and -4.6% under setting [1].

Consider `Fc1ccc(N2N=C(c3cccs3)CC2c2ccco2)c(F)c1` (configuration not stated), for which the inhibition reads like this: (stronger effect = higher value) 35.4% (inactive); under setting [1], 9.4%.

`Cc1ccc(N(CC(=O)NC2CCCCC2)C(=O)CCCC(=O)Nc2ccccn2)c(C)c1`: the inhibition reads like this: (stronger effect = higher value) -1.33% (inactive); under setting [1], -1.01%.

As to `CCSC1=NCCN1C(=O)c1ccc(S(=O)(=O)N(CC)CC)cc1`, the inhibition reads like this: (stronger effect = higher value) 6.44% (inactive); under setting [1], 0.45%.

As for `COc1ccccc1-c1oc2ccccc2c1C#CCCCCO`, the inhibition (stronger effect = higher value) is 10.7% (inactive) and the inhibition under setting [1] worked out at 7.25%.

For `CC(C)OC(=O)CN1CCN(c2ccc(Cl)cc2)CC1`, the inhibition is, setting by setting: (stronger effect = higher value) -3.97% (inactive); under setting [1], -7.14%.

As to `O=C(Nc1cccnc1)c1noc2c1CCCCC2`, the inhibition reads like this: (stronger effect = higher value) 2.93% (inactive); under setting [1], -8.89%.

As for `COc1ccc(S(=O)(=O)N2CCCCC2)cc1NC(=O)c1cc([N+](=O)[O-])ccc1N1CCOCC1`, the inhibition reads like this: (stronger effect = higher value) -11.2% (inactive); under setting [1], -3.23%.

Regarding `COC(=O)CC(=O)N1CCN(c2ccc(Cl)c(Cl)c2)CC1`, the inhibition was -8.83% (inactive) (stronger effect = higher value) and 97.6% under setting [1].

`Cc1cccc(NC(=O)C(C)N2C(=O)C3C4CC(C(Br)C4Br)C3C2=O)c1` (configuration not stated): the inhibition is, setting by setting: (stronger effect = higher value) -22.1% (inactive); under setting [1], -16.2%.

In the case of `CC(C)c1ccc(NC(=O)CCN2C(=O)c3ccc([N+](=O)[O-])cc3C2=O)cc1`, the inhibition is, setting by setting: (stronger effect = higher value) -2.88% (inactive); under setting [1], -6.43%.

As to `Cc1nc(COc2cccc(Cl)c2)sc1C(=O)/C=C/N(C)C`, the inhibition is -4.65% (inactive) (stronger effect = higher value) and -0.85% under setting [1].

As to `C/C(=N/NC(=O)CSc1ccccn1)c1ccc([N+](=O)[O-])cc1`, the inhibition is -3.17% (inactive) (stronger effect = higher value) and 6.64% under setting [1].

Regarding `O=C(NC(=O)c1ccccc1)Nc1ccccc1O`, the inhibition was 0.65% (inactive) (stronger effect = higher value) and 3% under setting [1].

On to `O=C1[C@@H]2C(c3cccnc3)=NO[C@@H]2C(=O)N1c1ccc(Cl)cc1Cl`, for which the inhibition is -5.66% (inactive) (stronger effect = higher value) and 0.68% under setting [1].

In the case of `C[C@@H]1C[C@@H]2O[C@H]2/C=C\C=C\C(=O)Cc2c(Cl)c(O)cc(O)c2C(=O)O1`, the inhibition is, setting by setting: (stronger effect = higher value) 29.7% (inactive); under setting [1], 18.4%.

On to `CCc1ccc2[nH]c(=O)c(Cc3ccccc3)c(O)c2c1`, for which the inhibition (stronger effect = higher value) is -0.83% (inactive) and the inhibition under setting [1] is -2.95%.

As for `O=C(C1CCCN1S(=O)(=O)c1ccc(Br)cc1)N1CCOCC1` (configuration not stated), the inhibition reads like this: (stronger effect = higher value) -1.22% (inactive); under setting [1], 0.94%.

On to `Cc1c(NC(=O)C(C)OC(=O)c2cc3c4ccccc4n(C)c3s2)c(=O)n(-c2ccccc2)n1C` (configuration not stated), for which the inhibition reads like this: (stronger effect = higher value) 4.17% (inactive); under setting [1], 3.63%.

For the compound `O=C(CSC1CC(=O)N(CCc2ccccc2)C1=O)Nc1ccc(Cl)cc1` (configuration not stated), the inhibition was -1.52% (inactive) (stronger effect = higher value) and -3.81% under setting [1].

With `CCOc1ccc(C(O)Cn2c(=N)n(CCN3CCCCC3)c3ccccc32)cc1` (configuration not stated), the inhibition was 8.31% (inactive) (stronger effect = higher value) and 3.41% under setting [1].

In the case of `O=S(=O)(Nc1ccc(Cl)cn1)c1cnc(Cl)c(Br)c1`, the inhibition is -1.47% (inactive) (stronger effect = higher value) and -1.06% under setting [1].

On to `Cc1cc(NC(=O)OC(C)C)ccc1-c1ccc(NC(=O)OC(C)C)cc1C`, for which the inhibition reads like this: (stronger effect = higher value) 0.85% (inactive); under setting [1], -5.74%.

Turning to `CCNC(=O)CC1C(=O)N(c2ccc(OC)cc2)C(=O)N1CCOC` (configuration not stated), the inhibition is 7.04% (inactive) (stronger effect = higher value) and -0.36% under setting [1].

Regarding `COC(=O)Cc1ccc(NC(=S)NCc2ccco2)cc1`, the inhibition is, setting by setting: (stronger effect = higher value) -6.59% (inactive); under setting [1], 47.6%.

Consider `Cc1cccc([C@@H]2[C@@H]3C(=O)N(C)C(=O)[C@@H]3[C@@H]3C(=O)Nc4ccccc4C(=O)N23)c1`, for which the inhibition is, setting by setting: (stronger effect = higher value) -6.47% (inactive); under setting [1], -0.42%.

As to `O=C1c2ccccc2C(=O)N1CCOc1ccc(F)cc1`, the inhibition was -2.05% (inactive) (stronger effect = higher value) and -1.56% under setting [1].

Turning to `Cn1cc(CCC(=O)N2CCCC(C(=O)c3ccc(C(C)(C)C)cc3)C2)cn1` (configuration not stated), the inhibition was 0.49% (inactive) (stronger effect = higher value) and 4.84% under setting [1].

Regarding `CCSCc1nc(N)nc(NCCc2ccccc2)n1`, the inhibition was 0.44% (inactive) (stronger effect = higher value) and 4.31% under setting [1].

The record behind these values is PubChem BioAssay AID434955 (Southern Research Specialized Biocontainment Screening …, 2010).
